High-throughput results deposited in PubChem BioAssay by several laboratories.
Only some compounds are listed: those with a hit (about 4.1% of all), similar ones and a draw of the others.
TRPM1 prom inh: inhibitors of MITF-driven TRPM1 promoter in melanoma cells | SK-MEL-5 TRPM1 promoter luciferase, 24 h | inhibition, % at 12.5 µM | actives 0.83% (n = 330,000);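 active means mean inhibition across replicates of 60% or more, whatever share of single replicates reaches that level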
TWEAK-Fn14 inh: TWEAK-Fn14 signaling inhibition; TWEAK-stimulated Fn14 reporter cells, luciferase luminescence, 8 h; inhibition, % at 10 µM; actives 2% (n = 360,000); in the data active means inhibition above about 50%
Peg3 promoter: Peg3 promoter activity inhibition; HeLa PEG-Prom luciferase reporter, luminescence, overnight; inhibition, % at 20 µM; actives 1.7% (n = 360,000);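 active means inhibition of at least 50% at 20 µM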
TROY signal inh: inhibitors of TROY-dependent NF-kB signaling; Q293 LMP1-TROYcd NF-kB luciferase reporter, 4 h; inhibition, % at 10 µM; actives 0.98% (n = 360,000); AID 1347056;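 active means compounds whose plate-normalised and pattern-corrected inhibition of the luciferase reporter signal at the single screening dose is 50% or more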
Shn3 3UTR inh: Schnurri-3 reporter inhibition in Clone20 osteoblasts. Clone20 osteoblast Shn3 3'UTR firefly luciferase, 24 h. inhibition, % at 12.5 µM. actives 0.52% (n = 360,000). AID 588674;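 active means mean inhibition of at least 75% with every replicate also reaching 75%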
LMP1 NFkB inh: Epstein-Barr LMP1 NF-kappaB reporter inhibition; LMP1-induced NF-kappaB luciferase reporter cells, luminescence; actives 0.69% (n = 350,000); inhibition, % at 12.5 µM; AID 504558; in the data active means inhibition above about 41%
Large screens that a line does not name were inactive.

O=C1NC2C(O)C(O)C(O)C(O)C2c2cc3c(c(O)c21)OCO3 (configuration not stated)	TRPM1 prom inh 72, TWEAK-Fn14 inh 99, Peg3 promoter 99, TROY signal inh 81, Shn3 3UTR inh 87, LMP1 NFkB inh 92
Cc1nc2ccsc2c(=O)n1-c1ccccc1Cl	none
CC1CC(NC(=O)C2C3CCC(O3)C2C(=O)O)CC(C)(C)C1 (configuration not stated)	none
C=CCn1c(O)c(C(C)=NCc2cc(OC)cc(OC)c2)c(=O)[nH]c1=O	Peg3 promoter 54
Cc1ccccc1-n1c(C)nc2ccsc2c1=O	TWEAK-Fn14 inh 55
O=C(Cc1ccccc1)N1CCN(Cc2ccccn2)CC1	TWEAK-Fn14 inh 92
O=C(c1cccc(Cl)c1)C1CCCN(Cc2cccc3cnccc23)C1 (configuration not stated)	none
Cc1ccc(OCCSC2=NN2c2cc(C)nc(N)n2)cc1	none
O=C1NCN(c2ccccc2)C12CCN(C(c1cccc3ccccc13)c1nnnn1-c1ccc3c(c1)OCCO3)CC2 (configuration not stated)	none (no result: TRPM1 prom inh, LMP1 NFkB inh)
O=c1c2ccccc2nc(/C=C/c2ccccc2)n1-c1ccc(O)cc1	none
COc1cccc(C(c2nnnn2-c2ccc3c(c2)OCCO3)N2CCC(n3c(=O)[nH]c4ccccc43)CC2)c1OC (configuration not stated)	Shn3 3UTR inh 86.7 (no result: TRPM1 prom inh, LMP1 NFkB inh)
CC1(C)C(=O)CCC2C1=CCC1C2CCC2(C)C(O)CCC12 (configuration not stated)	none
CCOC(=O)[C@]12Cc3c(cc(OC)c(OC)c3OC)[C@H]1N(C(C)C)C(=O)c1cc(OC)ccc12	none (no result: TRPM1 prom inh, Peg3 promoter, Shn3 3UTR inh, LMP1 NFkB inh)
O=C(N/N=C/C1C(=O)NC(=S)N(c2ccccc2)C1=O)c1cc(Br)c(O)c(Br)c1 (configuration not stated)	LMP1 NFkB inh 52
Cc1cc2c(C(C)C)c(O)c(O)c(C=O)c2c(O)c1-c1c(C)cc2c(C(C)C)c(O)c(O)c(C=O)c2c1O	TWEAK-Fn14 inh 102.1, Peg3 promoter 94.2, TROY signal inh 66.0, Shn3 3UTR inh 92.3 (no result: TRPM1 prom inh, LMP1 NFkB inh)
CCOP(=S)(OCC)Oc1nc(Cl)c(Cl)cc1Cl	none
CCCCn1c(O)c(/C(C)=N/NC(=O)Nc2ccccc2)c(=O)[nH]c1=O	none
C=CCn1c(O)c(C(C)=NCc2cccnc2)c(=O)[nH]c1=O	none
CCC(C)n1c(O)c(/C=N/NC(=O)c2ccncc2)c(=O)[nH]c1=S (configuration not stated)	none
CCOC(=O)[C@]12Cc3cc(Cl)ccc3[C@H]1N(CC(=O)OC)C(=O)c1ccccc12	TWEAK-Fn14 inh 79.8 (no result: TRPM1 prom inh, Peg3 promoter, Shn3 3UTR inh, LMP1 NFkB inh)
C=CCOC(=O)c1ccccc1N	none
COC(=O)C1=C(c2ccc(F)cc2F)C[C@@H]2CC[C@H]1N2C(=O)N1CCCCC1	none
COc1cc2c(c(OC)c1OC)-c1ccc(O)cc1C(NC(C)=O)CC2 (configuration not stated)	TRPM1 prom inh 61
Cc1ccc(OP2(=O)Nc3cc(C)c(C)cc3S2)cc1 (configuration not stated)	TWEAK-Fn14 inh 64.7
Cc1cc(OC(=O)CCNC(=O)OC(C)(C)C)c2c3c(c(=O)oc2c1)CCC3	TWEAK-Fn14 inh 63
CCCCn1nnnc1C(CCSC)N1CCC2(CC1)C(=O)NCN2c1ccccc1 (configuration not stated)	none (no result: TRPM1 prom inh, LMP1 NFkB inh)
CCOC(=O)[C@]12Cc3cc(OC)c(OC)cc3[C@H]1N(Cc1ccccc1)C(=O)c1ccccc12	none
CCC(C)NC(=O)c1c(N)n(Cc2ccc3c(c2)OCO3)c2nc3ccccc3nc12 (configuration not stated)	TROY signal inh 57.2
COc1ccc(CCNCc2ccccc2F)cc1OC	none
COc1ccc(CNCCc2ccc(Cl)cc2)c(OC)c1OC	none
O=c1[nH]c2ccccc2n1C1CCN(C(c2ccccc2OC(F)(F)F)c2nnnn2-c2ccc3c(c2)OCCO3)CC1 (configuration not stated)	TWEAK-Fn14 inh 76.3, Peg3 promoter 89.5 (no result: TRPM1 prom inh, LMP1 NFkB inh)
CC(C)(C)n1cc(C(=O)c2ccccc2OCCCF)cn1	none
O=C(c1ccc(Cl)cc1)C1CCCN(Cc2cccc3cnccc23)C1 (configuration not stated)	TROY signal inh 85.2
CCOC(=O)[C@]12Cc3cc(Cl)ccc3[C@H]1N(C)C(=O)c1ccccc12	none (no result: TRPM1 prom inh, Peg3 promoter, Shn3 3UTR inh, LMP1 NFkB inh)
COc1cc2c(c(OC)c1OC)-c1ccc(O)c(=O)cc1[C@@H](NC(C)=O)CC2	none
C[C@H]1CCC/C=C/[C@@H]2C[C@H](O)C[C@H]2[C@@H](O)/C=C/C(=O)O1	TRPM1 prom inh 88.7, TWEAK-Fn14 inh 61.3, Peg3 promoter 58.6, Shn3 3UTR inh 88.3
COC(=O)C1=C(c2cccc(OC)c2OC)C[C@@H]2CC[C@H]1N2C(=O)NCCCOC(C)C	none
O=c1[nH]c(=O)n(-c2cccc3ccccc23)c(O)c1C=NCCCn1ccnc1	TWEAK-Fn14 inh 62.1
COc1cc(/C=C/c2nc3ccccc3c(=O)n2-c2ccccc2O)ccc1O	TWEAK-Fn14 inh 56
Oc1cc(Cl)c(Cl)c(Cl)c1Cl	TROY signal inh 54
Nc1ccccc1C(=O)OCCOc1ccccc1	TWEAK-Fn14 inh 67.0
CNC(=O)O/N=C(\C)Cc1nnn(-c2cc(C)on2)n1	TROY signal inh 73
COc1ccc(-n2nnnc2C(c2ccnc3ccccc23)N2CCC(n3c(=O)[nH]c4ccccc43)CC2)cc1 (configuration not stated)	none (no result: TRPM1 prom inh, LMP1 NFkB inh)
COc1ccc2c3c1OC1C(=O)CC[C@@]4(O)[C@@H](C2)N(C)CC[C@]314 (some centres not stated)	Peg3 promoter 50
COc1cc2c(c(OC)c1OC)-c1ccc(O)cc1[C@@H](NC(C)=O)CC2	TRPM1 prom inh 65
CCOc1ccc(-n2c(O)c(C=Nc3ccc(N4CCOCC4)cc3)c(=O)[nH]c2=O)cc1	TWEAK-Fn14 inh 90.6 (no result: TROY signal inh)
CN(C)C(=O)Oc1ccc2c(c1)O/C(=C\c1cccc([N+](=O)[O-])c1)C2=O	none
